Measurements from PubChem BioAssay (NCI).
About 83,000 compounds went through this panel and 20% of them were active in at least one assay; those are over-represented in the sample as a whole.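 A percent growth of 40 corresponds to 60% growth inhibition; 0 means no net growth; -100 means all cells died. Active threshold: below 10.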 A number with no mark means an inactive call. Active and inactive are the calls of the source.

Key:
Experiment in all cases: NCI-60 one-dose screen, 48 h (100 = growth as untreated, 0 = no growth, -100 = all killed)
Details in all cases: 10 µM unless noted
HCT-15 colon = tested on: HCT-15 colon
HT29 colon = tested on: HT29 colon
SNB-75 CNS = tested on: SNB-75 CNS
SNB-19 CNS = tested on: SNB-19 CNS
U251 CNS = tested on: U251 CNS
PC-3 prostate = tested on: PC-3 prostate
SK-MEL-5 melanoma = tested on: SK-MEL-5 melanoma
UACC-62 melanoma = tested on: UACC-62 melanoma
LOX IMVI melanoma = tested on: LOX IMVI melanoma
SK-MEL-28 melanoma = tested on: SK-MEL-28 melanoma

Structure (SMILES)	growth (HCT-15 colon)	growth (HT29 colon)	growth (SNB-75 CNS)	growth (SNB-19 CNS)	growth (U251 CNS)	growth (PC-3 prostate)	growth (SK-MEL-5 melanoma)	growth (UACC-62 melanoma)	growth (LOX IMVI melanoma)	growth (SK-MEL-28 melanoma)
CC(=O)N1Cc2ccccc2C(C)Cc2cc(Cl)ccc21 (stereo not given)	105%	97.6%	101%	101%	105%	95.8%	103%	98%	105%	112%
Cc1nc(Nc2cccnc2)sc1C(=O)/C=C/c1ccc(Cl)cc1	15%	6.4% (active)	-1.63% (active)	14.2%	3.86% (active)	29.4%	73.1%	36.1%	0.346% (active)	77.8%
COc1ccc(C(=O)c2cc(OC)c(OC)c(OC)c2)cc1/C=C/C(=O)c1ccc(O)cc1	-29.5% (active)	26.2%	28.7%	34.8%	0.446% (active)	54.1%	11.3%	20.1%	0.734% (active)	22.5%
C#CCN1C(=O)/C(=c2\sc3n(c2=O)NC2C(N=3)N(CC)C(=O)N2CC)c2ccccc21 (stereo not given)	43.8%	26.2%	14.2%	89.1%	94.4%	47.5%	53%	54.1%	60.3%	57.3%
COc1ccc(/C=C/c2nc(N3CCOCC3)c3nc(Cl)c(Cl)cc3n2)cc1OC	97.5%	97.4%	88.3%	102%	103%	102%	103%	101%	97.2%	109%
Cc1cc(C(=O)O)c(N)c(C)n1	100%	112%	89.4%	110%	104%	96.4%	115%	96.6%	94.7%	117%
O=C(CNC1CCCCC1)Nc1ccc(-c2nc3ccccc3s2)cc1	62.9%	62.3%	67.3%	91%	65.1%	79.7%	90.8%	96.2%	73.9%	95.2%
Clc1ccc([I+]c2ccc(Cl)cc2Cl)c(Cl)c1	30.2%	-26.8% (active)	34%	87.8%	6.72% (active)	9.9% (active)	104%	12.3%	10.5%	87.3%
CC1Cc2c(N(C)C)ncnc2N(C)c2ccc(Cl)cc21 (stereo not given)	18.8%	10.8%	-12.4% (active)	39.1%	27.3%	32.9%	11.1%	33.2%	35.8%	52.4%
Cn1c(C(N)=O)cc2c1-c1nc(NC3CCCCC3)ncc1CCC2	90.5%	91.4%	104%	81.9%	83.8%	94.8%	95%	103%	89.6%	97.4%
O=[N+]([O-])c1cccc(-c2cc(-c3cc(Br)ccc3O)[nH]n2)c1	15.6%	48.3%	38.8%	25.4%	17.9%	13%	6.28% (active)	15.2%	6.51% (active)	42.1%
CN(C)C/C=C/C(=O)Nc1cc2c(Nc3cccc(Cl)c3F)ncnc2cc1OCCOC(F)F	21.8%	18.2%	1.35% (active)	57.1%	50.3%	40.2%	73.4%	53.5%	43.9%	78.2%
O=C(CCC(=O)OC1CCCC1)OC1CCCC1	93.6%	98.3%	77.3%	96.6%	92.2%	93.8%	99.3%	103%	105%	99.3%
Cc1ccc(C2=NN(c3ccc(S(=O)(=O)NC(=O)NCc4ccccc4)cc3)C(c3ccc(N(C)C)cc3)C2)c(C)c1 (stereo not given)	32.6%	43%	65.1%	54.8%	22.6%	32.7%	12.2%	54.7%	36.3%	26.6%
